Laboratory results reported in PubChem BioAssay.
For some assays here: Potency and affinity values are given separately. Activity calls are given as the source filed them. Unless noted, how the calls were made is not given here.

What was measured:
[1] = antimalarial activity against Dd2 strain (AID 2302;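 active means growth inhibition above 50% at the single 2 µM test dose, taken to imply half-maximal potency below 2 µM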;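 further: 0% = DMSO untreated growth and 100% = chloroquine plus artemisinin killed control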); conditions: P. falciparum Dd2 in RBCs, LDH growth readout, 72 h; at 2 µM; hits give high values
[2] = HepG2 cytotoxicity, primary screen, cytotoxicity control for P. falciparum antimalarial project, cell-based, ATP luminescence (AID 2303;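 active means inhibition above 50%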;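 further: 0% = DMSO wells and 100% = digitonin-killed cells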); conditions: HepG2 viability, 24-48 h, at 10 µM, hits give high values
[3] = molecular target: L-lactate dehydrogenase (Plasmodium falciparum (isolate CDC / Honduras)) (UniProt Q27743); test: PfLDH activity inhibition – cell lysate, 3D7 strain, counter-screen for P. falciparum growth inhibition project (AID 2304);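 further: 0% = vehicle and 100% = reference inhibitor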; conditions: P. falciparum 3D7 crude extract, LDH APAD/NBT absorbance; at 2 µM; hits give high values
[4] = inhibition of 3D7 malaria parasite growth – strain 3D7 (AID 2306);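 further: 0% = DMSO wells and 100% = chloroquine plus artemisinin control wells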; conditions: P. falciparum 3D7 erythrocytic growth, LDH absorbance, 72 h; at 2 µM; hits give high values
[5] = molecular target: Calcium-dependent protein kinase 1 (Plasmodium falciparum (isolate 3D7)) (UniProt P62344); test: PfCDPK1 kinase inhibitors, biochemical, TCAMS library (AID 1159585; cut-off not given, nearly all actives have IC50 up to about 0.98 µM;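 further: inhibitors leave more ATP so luminescence rises with inhibition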); conditions: recombinant PfCDPK1, Kinase-Glo ATP depletion luminescence
[6] = molecular target: Plasmodium falciparum protein kinase 6 (PK6, PF3D7_1337100) (UniProt Q8IDW1); test: PfPK6 kinase inhibitors, biochemical, TCAMS library (AID 1159586); conditions: recombinant PfPK6, Kinase-Glo ATP depletion luminescence
[7] = molecular target: Protein kinase 7 (PK7), Plasmodium falciparum 3D7 (PF3D7_0213400) (UniProt Q7YTF7); test: inhibition of Plasmodium PK7 catalytic activity – biochemical, TCAMS antimalarial set, Kinase-Glo luminescence (AID 1159587); conditions: recombinant PfPK7, Kinase-Glo ATP depletion luminescence
[8] = molecular target: Calcium-dependent protein kinase 4 (Plasmodium falciparum (isolate 3D7)) (UniProt Q8IBS5); test: PfCDPK4 kinase inhibitors, biochemical, TCAMS library (AID 1159588; cut-off not given, nearly all actives have IC50 up to about 0.91 µM); conditions: recombinant PfCDPK4, Kinase-Glo ATP depletion luminescence
Sequence of Calcium-dependent protein kinase 4 (Plasmodium falciparum (isolate 3D7)) (Q8IBS5 whole entry, looked up): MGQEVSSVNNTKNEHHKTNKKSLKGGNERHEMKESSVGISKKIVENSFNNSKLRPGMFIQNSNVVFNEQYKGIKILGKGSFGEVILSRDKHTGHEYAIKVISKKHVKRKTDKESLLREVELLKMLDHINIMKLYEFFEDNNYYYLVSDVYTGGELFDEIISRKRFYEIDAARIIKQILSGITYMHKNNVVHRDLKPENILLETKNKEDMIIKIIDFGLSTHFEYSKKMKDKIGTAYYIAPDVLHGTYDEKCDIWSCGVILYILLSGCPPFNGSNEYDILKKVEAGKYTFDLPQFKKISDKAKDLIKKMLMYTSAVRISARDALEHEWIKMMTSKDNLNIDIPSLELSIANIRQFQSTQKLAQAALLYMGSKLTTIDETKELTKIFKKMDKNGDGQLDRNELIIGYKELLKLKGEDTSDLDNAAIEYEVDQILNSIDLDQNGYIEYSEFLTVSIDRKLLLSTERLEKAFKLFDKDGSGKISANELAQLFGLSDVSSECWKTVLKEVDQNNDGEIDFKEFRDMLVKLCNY

Sequence of Calcium-dependent protein kinase 1 (Plasmodium falciparum (isolate 3D7)) (P62344 whole entry, looked up): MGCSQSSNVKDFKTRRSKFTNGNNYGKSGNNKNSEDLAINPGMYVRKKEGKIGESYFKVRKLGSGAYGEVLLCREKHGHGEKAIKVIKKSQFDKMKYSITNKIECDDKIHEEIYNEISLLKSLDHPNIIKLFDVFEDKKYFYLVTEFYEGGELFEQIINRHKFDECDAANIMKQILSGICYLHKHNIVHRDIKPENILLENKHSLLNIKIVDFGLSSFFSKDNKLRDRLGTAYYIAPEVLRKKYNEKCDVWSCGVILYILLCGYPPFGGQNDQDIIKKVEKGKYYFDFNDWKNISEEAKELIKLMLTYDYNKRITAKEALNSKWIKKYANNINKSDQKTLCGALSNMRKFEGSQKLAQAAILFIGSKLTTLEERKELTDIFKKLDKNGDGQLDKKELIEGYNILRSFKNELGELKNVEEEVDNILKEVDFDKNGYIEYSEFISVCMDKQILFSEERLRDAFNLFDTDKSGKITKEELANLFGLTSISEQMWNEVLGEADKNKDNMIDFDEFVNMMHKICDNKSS
Sequence of Protein kinase 7 (PK7), Plasmodium falciparum 3D7 (PF3D7_0213400) (Q7YTF7 1-343): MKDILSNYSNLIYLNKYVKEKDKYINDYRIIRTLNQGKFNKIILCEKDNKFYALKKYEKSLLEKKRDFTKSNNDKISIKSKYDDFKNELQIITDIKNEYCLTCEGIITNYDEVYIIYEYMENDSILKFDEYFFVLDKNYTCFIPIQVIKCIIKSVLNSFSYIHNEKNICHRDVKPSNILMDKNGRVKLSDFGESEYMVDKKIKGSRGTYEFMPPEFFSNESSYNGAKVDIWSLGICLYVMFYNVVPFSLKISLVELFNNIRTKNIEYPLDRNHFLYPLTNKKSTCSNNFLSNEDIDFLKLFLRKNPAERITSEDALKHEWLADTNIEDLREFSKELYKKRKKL
Sequence of L-lactate dehydrogenase (Plasmodium falciparum (isolate CDC / Honduras)) (Q27743 whole entry, looked up): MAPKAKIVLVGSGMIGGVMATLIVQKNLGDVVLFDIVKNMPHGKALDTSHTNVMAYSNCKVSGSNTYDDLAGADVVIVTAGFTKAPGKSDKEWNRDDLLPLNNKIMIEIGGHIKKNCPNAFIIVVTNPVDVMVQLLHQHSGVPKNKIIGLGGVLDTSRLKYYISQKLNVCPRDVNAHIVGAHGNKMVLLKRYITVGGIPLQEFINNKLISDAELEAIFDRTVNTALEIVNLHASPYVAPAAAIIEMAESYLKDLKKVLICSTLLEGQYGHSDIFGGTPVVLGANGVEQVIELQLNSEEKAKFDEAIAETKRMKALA
Sequence of Plasmodium falciparum protein kinase 6 (PK6, PF3D7_1337100) (Q8IDW1 1-305): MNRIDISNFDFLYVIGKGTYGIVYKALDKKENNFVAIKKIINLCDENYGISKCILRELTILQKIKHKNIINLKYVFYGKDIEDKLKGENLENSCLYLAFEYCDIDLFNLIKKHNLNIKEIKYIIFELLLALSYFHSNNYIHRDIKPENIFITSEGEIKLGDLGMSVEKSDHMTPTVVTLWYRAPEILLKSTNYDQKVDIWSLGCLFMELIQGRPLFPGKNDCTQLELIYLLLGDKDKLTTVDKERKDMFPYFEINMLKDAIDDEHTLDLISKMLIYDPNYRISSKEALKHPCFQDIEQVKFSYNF

COC(=O)c1ccc(CCC(C)NCC(O)c2cccc(Cl)c2)cc1 (stereo not given)
active: growth inhibition [1] 94% | growth inhibition [4] 100%
inactive: inhibition [2] -4% | inhibition [3] 1% | outcome [5] | outcome [6] | outcome [7] | outcome [8]

CC(C)N(Cc1ccc(-c2ccc(C(F)(F)F)cc2)cc1)C(=O)Cn1c(CCc2cccc(F)c2F)cc(=O)c2ccc(CCCN3CCCCC3)cc21
inactive: inhibition [3] 7% | outcome [5] | outcome [6] | outcome [7] | outcome [8]
active: growth inhibition [1] 82% | inhibition [2] 99% | growth inhibition [4] 100%

COc1ccc2nccc([C@@H](O)CN3CCC(NC(=O)c4ccc(Cl)c(Cl)c4)CC3)c2c1
inactive: inhibition [2] 21% | inhibition [3] -5% | outcome [5] | outcome [6] | outcome [7] | outcome [8]
active: growth inhibition [1] 57% | growth inhibition [4] 96%

CC(C)(C)[C@@H](Nc1ccc(C#N)c2ccccc12)C(=O)NC1(Cc2ccc(O)cc2)CCCC1
active: growth inhibition [1] 74% | growth inhibition [4] 90%
inactive: inhibition [2] 14% | inhibition [3] 0% | outcome [5] | outcome [6] | outcome [7] | outcome [8]

CC1(C)N=C(N)N=C(N)N1OCCc1ccc2ccccc2c1
inactive: inhibition [3] 3% | outcome [5] | outcome [6] | outcome [7] | outcome [8]
active: growth inhibition [1] 95% | inhibition [2] 65% | growth inhibition [4] 96%

Cc1cccc(-c2cccc3c(NC(=O)N4CCc5cc6nccc(N7CCN8CCC[C@H]8C7)c6cc54)cccc23)n1
active: growth inhibition [1] 68% | growth inhibition [4] 94%
inactive: inhibition [2] 14% | inhibition [3] -6% | outcome [5] | outcome [6] | outcome [7] | outcome [8]

CNC(=O)c1ccc2nc(-c3ccc(-c4ccccc4)cc3)n(CC3CCN(CC4CCCC4)CC3)c2c1
active: growth inhibition [4] 84%
inactive: growth inhibition [1] 36% | inhibition [2] 13% | inhibition [3] -6% | outcome [5] | outcome [6] | outcome [7] | outcome [8]

CCCCCCOc1ccc(N2C(N)=NC(N)=NC2(C)C)cc1
active: growth inhibition [4] 98%
inactive: growth inhibition [1] 0% | inhibition [2] 5% | inhibition [3] 7% | outcome [5] | outcome [6] | outcome [7] | outcome [8]

O=C1NC(=O)C(c2cccc(NC(=O)c3ccncc3)c2)=C1c1ccccc1
active: growth inhibition [4] 101%
inactive: growth inhibition [1] -3% | inhibition [2] 5% | inhibition [3] 3% | outcome [5] | outcome [6] | outcome [7] | outcome [8]

O[C@H]1[C@H](OCc2ccc(-c3ccccc3)cc2)CC[C@@H]1N1CCCCC1
active: growth inhibition [1] 101% | growth inhibition [4] 96%
inactive: inhibition [2] 9% | inhibition [3] 9% | outcome [5] | outcome [6] | outcome [7] | outcome [8]
